In PubChem BioAssay (Tox21):
Records with an inconclusive call do not appear. Unmarked numbers belong to inactive results. Active and inactive are the calls of the source. The call rests on the fitted dose curve; in most records, active means well fitted cell-killing curve with a large enough effect in the repeat runs; inconclusive means weak or mixed curves; inactive means flat fitted curve, though single readings scatter.

assay: qHTS RealTime-Glo MT Cell Viability Assay in HepG2 cells - 8 hour (AID 1224873); conditions: RealTime-Glo luminescence; series mostly up to 76.8 µM; viability change, negative = cytotoxic: at the top concentration; further: nearly all actives have a fitted effect of over 55% in size
Source text: National Center for Advancing Translational Sciences [NCATS]
NIH Chemical Genomics Center [NCGC]
U.S. Environmental Protection Agency [EPA]
National Institutes of Environmental Health Sciences [NIEHS]
National Toxicology Program [NTP]
U.S. Food and Drug Administration [FDA]
Measure of cell viability is critical in the cell-base assay. Analysis of cell viability is necessary for the characterization of cell responses to cytotoxic drugs and environmental stress. A RealTime-Glo MT Cell Viability Assay to monitor cell viability in real time of continues cell culture during 40 hours of compound treatment was used to screen Tox21 10K library compounds in HepG2 cells. The RealTime-Glo MT Cell Viability Assay is a nonlytic, homogeneous, bioluminescent method to measure cell viability in real time using a simple, plate-based method. The assay involves adding NanoLuc luciferase and a cell-permeant prosubstrate to cells in culture. Viable cells reduce the proprietary prosubstrate to generate a substrate for NanoLuc luciferase. This substrate diffuses from cells into the surrounding culture medium, where it is rapidly used by the NanoLuc Enzyme to produce a luminescent signal. The signal correlates with the number of viable cells, making the assay well suited for cytotoxicity studies.
Tox21 Assay Protocol Summary:
The mixture of HepG2 cell suspension and reagents were dispensed at 600cells/6 ul/well in 1536-well tissue culture treated black solid bottom plates using a Multidrop dispenser. After the assay plates were incubated at a 37 C/5% CO2 incubator for 5 hours, 23 nL of compounds dissolved in DMSO, positive and negative controls was transferred to the assay plate by a pintool work station. The plates were incubated at 37 C for 40 hours. The luminescence intensity were measured at 0h, 8h, 16h, 24h, 32h and 40h time points using ViewLux plate reader during compound treatment.
On the % scale 0 is the no-effect control and ±100 the full control effect; potency means the concentration at half of the fitted maximal effect.

Point of comparison: `C=CCCCCCCCCCCCCCCCC`, viability change, negative = cytotoxic -17.7% [at 6.97 µM]. Against it:
- [O]=[Bi] — higher, 0.919% [at 6.97 µM]

Point of comparison: `CCC(=O)Oc1ccc(/C(CC)=C(\CC)c2ccc(OC(=O)CC)cc2)cc1`, “viability change, negative = cytotoxic” value -11.2%. Against it:
- O=C(O)c1cccnc1C(=O)O — higher, 0.148%
- CCCC1C(CC)=CC(CC)=CN1c1ccccc1 (stereo not given) — higher, -2.36%
- CC(C)(C)CC(C)(C)c1ccc(OCCO)cc1 — lower, -28.7%
- C/C=C/C=C/CCCCCCCO — lower, -14.7%
- CCC(C)=O — higher, 0.478%
- CC(=O)Nc1ccccc1C — higher, -0.0037%
- Nc1ccc(Cl)cc1[N+](=O)[O-] — lower, -11.8%
- CC(C)CCCC(=O)O — higher, 4.67%
- Cc1nccn1-c1ccc(Sc2cccc(C3(C(N)=O)CCOCC3)c2)cc1 — lower, -20.2%
- CCCOc1ccc(S(=O)(=O)N2CCN(CC)CC2)cc1-c1nc2c(CC)n(Cc3ccccn3)nc2c(=O)[nH]1 — lower, -19%
- CC#N — higher, 3.15%
- CO[Si](C)(OC)OC — higher, -0.409%
- c1ccc(COCc2ccccc2)cc1 — higher, 3.09%
- CCC(Cc1ccccc1)(C(=O)c1ccc(N2CCOCC2)cc1)N(C)C (stereo not given) — lower, -19.8%
- C[C@@H]1C[C@H]2[C@@H]3CCC4=CC(=O)C=C[C@]4(C)[C@@]3(F)[C@@H](O)C[C@]2(C)[C@@]1(O)C(=O)CO — lower, -18.4%
- C=CC(=C)CCCC(C)(C)OC(C)=O — higher, 2.99%
- O=Cc1c(Cl)cccc1Cl — higher, 1.44%
- C=CC(=O)NCOCC(C)C — higher, -11%
- CCn1nc(C)c2c1C(=O)NCC(c1ccc(O)cc1)=N2 — higher, -0.144%
- CC(C)CCCCCCOC(=O)CCCCC(=O)OCCCCCCC(C)C — higher, 1.76%

Point of comparison: `CNCCCC1c2ccccc2C=Cc2ccccc21`, “viability change, negative = cytotoxic” value -14.8% [at 35.3 µM]. Against it:
- Nc1c(I)cc(I)c(C(=O)N(CCC(=O)O)c2ccccc2)c1I — lower, -17.9% [at 35.3 µM]
- CCC(C(=O)OCCOCCN(CC)CC)c1ccccc1 (stereo not given) — higher, -3.57% [at 35.3 µM]
- CCc1cccc(N(C)C(N)=Nc2cccc3ccccc23)c1 — higher, -5.44% [at 35.3 µM]
- O=C(CCC1CCN(Cc2ccccc2)CC1)c1ccc2c(c1)NCCCC2 — lower, -15.4% [at 35.3 µM]
- O=C(O)C(Cc1cc(I)c(O)c(I)c1)c1ccccc1 (stereo not given) — higher, -0.353% [at 35.3 µM]
- COc1cc2c(N3CCN(C(=O)Nc4ccc(OC(C)C)cc4)CC3)ncnc2cc1OCCCN1CCCCC1 — higher, -7.84% [at 35.3 µM]
- CC(=O)CC(c1ccc([N+](=O)[O-])cc1)c1c(O)c2ccccc2oc1=O (stereo not given) — higher, 0.0052% [at 35.3 µM]
- CN(C)CCOC1=Cc2ccccc2Sc2ccc(Cl)cc21 — higher, -2.86% [at 35.3 µM]
- CCCCCC=CCC=CCCCCCCCC(=O)OCC — higher, -12.5% [at 35.3 µM]
- O=C(CCCN1CCC(O)(c2ccc(Br)cc2)CC1)c1ccc(F)cc1 — higher, -11.7% [at 35.3 µM]
- C/C(=N/NC(=O)c1ccncc1)C(=O)O — higher, -1.42% [at 35.3 µM]
- CCOCCn1c(C2CCN(CCc3ccc(C(C)(C)C(=O)O)cc3)CC2)nc2ccccc21 — higher, 7.5% [at 35.3 µM]
- CN(C(=O)C(Cl)Cl)c1ccc(OC(=O)c2ccco2)cc1 — higher, -7.34% [at 35.3 µM]

For `CCC(=O)OC/C=C/c1ccccc1`, the Potency was “inactive”.
With `CO[C@@]12[C@H](COC(N)=O)C3=C(C(=O)C(C)=C(N)C3=O)N1C[C@@H]1N[C@@H]12` the Potency was 1340 nM (active).

Work on `CN1CCN(c2c(F)cc3c(=O)c(C(=O)O)cn4c3c2OCN4C)CC1` yielded a viability change, negative = cytotoxic of 8.52% [at 15.8 µM].
